# Results taken from PubChem BioAssay (Tox21).
# “And” between values parts separate entries of the source, which are not always exact repeats. Identical values can stand only once. Inconclusive results are not listed. Where a call stands in place of a potency, no number is given. A structure can be active in one record and inactive in another. The source made the active and inactive calls. Unless noted, the call rests on the fitted dose curve.
# Columns and labels:
# [1] = qHTS assay to identify small molecule agonists of the vitamin D receptor (VDR) signaling pathway - cell viability counter screen (AID 743224; active means well fitted curve in the direction sought with a large enough effect in the repeat runs; an effect the other way counts as inactive or inconclusive; further: nearly all actives have a fitted effect of over 50% in size; further: potency means the concentration at half of the fitted maximal effect)
# How it was run: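 Counter screen run in the same wells as the VDR-bla reporter assay: CellTiter-Glo luminescence, 30 min at room temperature, after 16 h compound treatment at 37C of cells pre-plated for 4 h.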
# [2] = qHTS assay to identify small molecule antagonists of the vitamin D receptor (VDR) signaling pathway - cell viability counter screen (AID 743225; active means well fitted curve in the direction sought with a large enough effect in the repeat runs; an effect the other way counts as inactive or inconclusive; further: nearly all actives have a fitted effect of over 50% in size; further: potency means the concentration at half of the fitted maximal effect)
# How it was run: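 Compounds were pinned onto VDR-bla HEK 293T cells together with 1-alpha,25-dihydroxyvitamin D3 at 3 nM final. After 16 h at 37C and 5% CO2 plus the reporter readout, cell viability was measured by CellTiter-Glo luminescence (30 min, room temperature).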
# [3] = qHTS assay to identify small molecule agonists of the NFkB signaling pathway (AID 1159509; active means well fitted curve in the direction sought with a large enough effect in the signal ratio in the repeat runs, not every such curve was filed as active; the % refers to the signal ratio; further: series mostly up to about 61 µM)
# How it was run: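 Beta-lactamase reporter assay run in quantitative high-throughput format on an NF-kB-responsive ME-180 line, with 5 hr compound treatment and a FRET-based blue/green fluorescence readout.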
# [4] = qHTS assay to identify small molecule agonists of the NFkB signaling pathway - cell viability counter screen (AID 1159515); further: nearly all actives have a fitted effect of over 55% in size; further: potency means the concentration at half of the fitted maximal effect
# How it was run: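 Read by CellTiter-Glo luminescence (30 min, room temperature) in the wells also used for the beta-lactamase FRET read. ME-180 NFkB-bla cells at 2,000 per well were plated overnight, then exposed to compound for 5 hr at 37 C.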
# [5] = qHTS assay to identify small molecule agonists of the endoplasmic reticulum stress response signaling pathway (AID 1159516; active means well fitted activation curve with a large enough effect in the signal ratio in the repeat runs, not every such curve was filed as active; the % refers to the signal ratio)
# How it was run: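 Ratiometric FRET readout (405 nm excitation; 460 and 530 nm emission) of a beta-lactamase gene driven by the ER stress response element, after 2 hr substrate loading. HeLa ESRE-bla cells were seeded overnight and treated with compounds for only 5 hr at 37 C.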
# [6] = qHTS assay to identify small molecule agonists of the endoplasmic reticulum stress response signaling pathway - cell viability counter screen (AID 1159517); further: nearly all actives have a fitted effect of over 50% in size; further: potency means the concentration at half of the fitted maximal effect
# How it was run: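 Cytotoxicity of test compounds toward ESRE-bla HeLa cells was assessed after 5 hr exposure. The luminescent CellTiter-Glo signal was measured 30 min after reagent addition.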
# [7] = qHTS assay to identify small molecule antagonists of the retinoid-related orphan receptor gamma (ROR-gamma) signaling pathway - cell viability counter screen (AID 1159520; active means well fitted curve in the direction sought with a large enough effect in the repeat runs; an effect the other way counts as inactive or inconclusive; further: nearly all actives have a fitted effect of over 50% in size; further: potency means the concentration at half of the fitted maximal effect)
# How it was run: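 Tet-on ROR gamma CHO cells (1,000/well) were plated 4 hr, given compounds in DMSO for 2 hr at 37 C, then induced with 1 uM final doxycycline for 16 hr. Viability was read as ATP by CellTiter-Glo luminescence after 30 min.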
# [8] = biological target: Nuclear receptor ROR-gamma (Homo sapiens) (UniProt P51449); assay: qHTS assay to identify small molecule antagonists of the retinoid-related orphan receptor gamma (ROR-gamma) signaling pathway (AID 1159521; active means well fitted curve in the direction sought with a large enough effect in the repeat runs; an effect the other way counts as inactive or inconclusive; further: nearly all actives have a fitted effect of over 50% in size; further: potency means the concentration at half of the fitted maximal effect)
# How it was run: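 Test compounds were applied to Tet-on RORγ CHO cells 2 h ahead of doxycycline hyclate (1 uM final). Luciferase reporter activity was quantified by luminescence after 16 h at 37 C and 5% CO2.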
# [9] = qHTS assay to identify small molecule agonists of the AP-1 signaling pathway - cell viability counter screen (AID 1159525); further: nearly all actives have a fitted effect of over 55% in size; further: potency means the concentration at half of the fitted maximal effect
# How it was run: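 Each titration point was normalised to DMSO and tetra n-octyl ammonium bromide controls. The read was Cell Titer Glo luminescence after 30 min at RT, following 5 h compound exposure of ME-180 AP-1-bla cells at 37 °C.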
# [10] = qHTS assay to identify small molecule agonists of the AP-1 signaling pathway (AID 1159526)
Compound,Potency [1],Potency [2],outcome [3],Potency [4],outcome [5],Potency [6],Potency [7],Potency [8],Potency [9],outcome [10]
O=Cc1ccco1,inactive,inactive,inactive,inactive,inactive,inactive,inactive,inactive,inactive,inactive
O=[N+]([O-])c1c(Cl)c(Cl)c(Cl)c(Cl)c1Cl,inactive,,inactive,inactive,inactive,inactive,inactive,inactive,inactive,inactive
Nc1ccc(-c2ccc(N)c(N)c2)cc1N,inactive,inactive,inactive,inactive,,inactive,inactive,27.2 µM (active),inactive,
CCCCC(CC)COC(=O)Cl (centres undefined),inactive,,inactive,inactive,inactive,inactive,inactive,,inactive,inactive
CCOP(=S)(OCC)O/N=C(\C#N)c1ccccc1,inactive,inactive,inactive,inactive,inactive,inactive,inactive,inactive,inactive,
COc1ccc(C(CN(C)C)C2(O)CCCCC2)cc1 (centres undefined),inactive,inactive,inactive,inactive,inactive,inactive,inactive,,inactive,inactive
O=[N+]([O-])c1ccc(O)c([N+](=O)[O-])c1,inactive,,inactive,,inactive,inactive,inactive,17.3 µM (active) and 17.2 µM (active),inactive,inactive
Oc1cc(Cl)ccc1Oc1ccc(Cl)cc1Cl,20 µM (active),,inactive,22.4 µM (active) and inactive,inactive,20 µM (active),31.4 µM (active) and 29.8 µM (active),15.7 µM (active) and 23.7 µM (active),15.8 µM (active),
c1cc(OCC2CO2)ccc1Cc1ccc(OCC2CO2)cc1 (centres undefined),inactive,inactive,inactive,inactive,,inactive,inactive,inactive,inactive,
CC(C)N(C(=O)SCC(Cl)=C(Cl)Cl)C(C)C,,inactive,inactive,inactive,,inactive,inactive,inactive,inactive,
CC(C)(C)c1ccccc1O,inactive,inactive,inactive,inactive,inactive,inactive,inactive,inactive,inactive,
CNC(=O)Oc1cccc2c1OC(C)(C)O2,inactive,inactive,inactive,inactive,inactive,inactive,inactive,,inactive,inactive
C=CC(=O)OCCO,inactive,,inactive,,inactive,inactive,inactive,inactive,inactive,inactive
CCC(CC)Nc1c([N+](=O)[O-])cc(C)c(C)c1[N+](=O)[O-],inactive,,inactive,inactive,,inactive,inactive,inactive,inactive,
CCCCCc1cc(O)cc(O)c1,inactive,,inactive,inactive,inactive,inactive,inactive,inactive,inactive,
CCc1cccc(CC)c1N(COC)C(=O)CCl,inactive,inactive,inactive,inactive,,inactive,inactive,,inactive,inactive
CCOC(=S)S,24.5 µM (active) and 20.7 µM (active),inactive,inactive,inactive,inactive,inactive,,13.7 µM (active) and 16.3 µM (active),,inactive
O=c1oc2ccccc2c(O)c1C(CC(O)c1ccc(-c2ccc(Br)cc2)cc1)c1ccccc1 (centres undefined),inactive,,inactive,inactive,,,inactive,57.9 µM (active),inactive,
O=P(Oc1ccccc1)(Oc1ccccc1)Oc1ccccc1,inactive,inactive,inactive,inactive,inactive,inactive,inactive,,inactive,inactive
COC(=O)c1sccc1S(=O)(=O)NC(=O)Nc1nc(C)nc(OC)n1,inactive,inactive,inactive,inactive,inactive,inactive,inactive,,inactive,inactive

Compound,Potency [1],Potency [2],outcome [3],Potency [4],outcome [5],Potency [6],Potency [7],Potency [8],Potency [9],outcome [10]
CCCCCCCCC(=O)NCc1ccc(O)c(OC)c1,inactive,inactive,inactive,inactive,,inactive,inactive,inactive,inactive,inactive
O=C1C=CC(=O)C=C1,inactive,inactive,inactive,inactive,,,,inactive,inactive,inactive
COP(=S)(OC)Oc1cc(Cl)c(Cl)cc1Cl,inactive,inactive,inactive,inactive,inactive,inactive,inactive,,inactive,
CCOc1cc(Oc2ccc(C(F)(F)F)cc2Cl)ccc1[N+](=O)[O-],inactive,inactive,inactive,inactive,inactive,inactive,inactive,,inactive,inactive
CC(C)Oc1cc(-n2nc(C(C)(C)C)oc2=O)c(Cl)cc1Cl,12.3 µM (active),13.8 µM (active),inactive,inactive,inactive,inactive,inactive,,inactive,inactive
CC(C)(c1cc(Cl)c(O)c(Cl)c1)c1cc(Cl)c(O)c(Cl)c1,inactive,inactive,inactive,inactive,inactive,43.7 µM (active) and 43.6 µM (active),inactive,inactive,inactive,
N#Cc1cc(Br)c(O)c(Br)c1,inactive,,inactive,,inactive,inactive,inactive,27.3 µM (active) and 37.1 µM (active),inactive,inactive
Oc1c(Cl)c(Cl)c(Cl)c(Cl)c1Cl,,inactive,inactive,inactive,,inactive,inactive,54.5 µM (active),inactive,inactive
Cc1ccc(N)c(N)c1,inactive,,inactive,,inactive,inactive,inactive,inactive,inactive,inactive
Cc1ccc2c(c1N)C(=O)c1ccccc1C2=O,inactive,,inactive,inactive,,inactive,inactive,inactive,inactive,inactive
ClC1C(Cl)C(Cl)C(Cl)C(Cl)C1Cl (centres undefined),inactive,inactive,inactive,55.4 µM (active) and inactive,inactive,inactive,inactive,,inactive,inactive
Nc1ccncc1,inactive,inactive,inactive,inactive,inactive,inactive,inactive,,inactive,inactive
CC(C)NC(C)C,inactive,inactive,inactive,,inactive,inactive,inactive,inactive,inactive,inactive
O=C(NC(=O)c1c(F)cccc1F)Nc1ccc(Cl)cc1,inactive,,inactive,inactive,,inactive,inactive,inactive,inactive,inactive
O=C(Nc1ccc(Br)cc1)c1cc(Br)cc(Br)c1O,1.73 µM (active) and 2.19 µM (active) and 8.41 µM (active),,inactive,13.8 µM (active) and 49 µM (active),,8.68 µM (active) and 1.95 µM (active) and 5.35 µM (active),27.2 µM (active) and 17.2 µM (active),13.6 µM (active) and 10.9 µM (active),inactive,inactive
C[C@]12CCC(=O)C[C@@H]1CC[C@@H]1[C@@H]2CC[C@]2(C)[C@@H](O)CC[C@@H]12,inactive,inactive,inactive,inactive,inactive,inactive,inactive,,inactive,
CCCCN(CC)c1c([N+](=O)[O-])cc(C(F)(F)F)cc1[N+](=O)[O-],inactive,,inactive,inactive,,inactive,inactive,inactive,inactive,inactive
CCOC(=O)C(C)OC(=O)c1cc(Oc2ccc(C(F)(F)F)cc2Cl)ccc1[N+](=O)[O-] (centres undefined),inactive,inactive,inactive,inactive,inactive,inactive,inactive,,inactive,inactive
c1ccc(P(c2ccccc2)c2ccccc2)cc1,inactive,inactive,inactive,inactive,,inactive,inactive,inactive,inactive,inactive
CCOCN(C(=O)CCl)c1c(C)cccc1CC,inactive,inactive,inactive,inactive,,inactive,inactive,45.9 µM (active) and 27.3 µM (active),inactive,inactive
